Where “and” joins values, the source holds several entries; their conditions need not be identical. Identical values can stand only once. Inconclusive results are not listed. For some assays here: Entries with a potency or affinity are not part of this list. Calls of active or inactive are those of the source.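 The calls were made as follows, unless noted: active = compounds killing one labelled cell type while sparing the other, by normalised counts and ratio limits, not self-fluorescent; inactive = the rest.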
Columns and labels:
[1] = liver-stage malaria parasite growth inhibition, primary screen, cell-based, HepG2, luciferase luminescence, HepG2 viability (AID 624349; in the data active = parasite load remaining mostly below about 12%, no sharp cut-off; inactive = mostly above about 10%;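 also: 100% = mean of DMSO negative control wells on the same plate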); conditions: P. berghei liver stage in HepG2, luciferase luminescence, concentration not given here; parasite load remaining: stronger effect = lower value; viability: measured here: HepG2 viability without parasites
[2] = differential killing of epithelial or mesenchymal cells, primary screen, imaging, PC-3E GFP, TEM4-18 mCherry, co-culture (AID 1345086); conditions: imaging cell counts, at 1 µM; for red/green cell ratio (normalised): actives lie on both sides;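 as to all read-outs here: cells exposed to compound for 72 h before imaging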;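 as to red/green cell ratio (normalised): normalised mesenchymal count divided by normalised epithelial count so high means epithelial killing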
[3] = test system: Aerobactin synthetase IucA (Klebsiella pneumoniae hvKP1); test: Biochemical IucA enzyme inhibition primary screen of the Spectrum library (AID 1346200; call rule not given here;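 also: 100% = wells without compound and 0% = wells lacking enzyme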); conditions: malachite green pyrophosphate, A620, at 8 µM, stronger effect = lower value
[4] = sensitizers of A549 cells to miR-34 induction, primary screen, imaging, A549 dox-inducible miR-34, nuclei and caspase counts (AID 1347080;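 active = compounds whose cell count with miR-34 switched on is under 0.7 times the count with it off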); conditions: A549 miR-34 inducible, Hoechst nuclei count, 48 h
[5] = polyglutamine-triggered caspase-3 activation inhibitors, cell-based (AID 1583); conditions: polyglutamine-induced caspase-3 activation, cell assay; stronger effect = higher value;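 tested at 10 µM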
[6] = suppressors of polyQ aggregation in yeast, 75Q-TubU reporter (AID 1593); conditions: Yeast 75Q polyglutamine aggregation reporter
[7] = rescue of polyQ-huntingtin neuronal dysfunction in worms, whole organism, C. elegans mechanosensory neurons, N-terminal huntingtin (AID 1599); conditions: touch response, stronger effect = higher value
[8] = inhibitors of mitochondrial cytochrome c release, biochemical, purified mitochondria (AID 1603); conditions: stronger effect = lower value;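 also: mouse liver mitochondria challenged with calcium chloride; signal normalized to the plate average as 100%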
[9] = inhibitors of polyQ protein aggregation (AID 1604); conditions: polyglutamine-induced protein aggregation inhibition assay; stronger effect = higher value; tested at 2.5 µM
[10] = enhancers of glutamate uptake in motor neurons, MN-1 cell line (AID 1612); conditions: MN-1 motor neuron cells, stronger effect = higher value;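 also: tested at 1 µM final; 0% = mean of DMSO vehicle wells on each plate; positive means more glutamate uptake than control and negative means less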
[11] = suppressors of polyglutamine aggregation in yeast, 75Q-TubH (AID 1616); conditions: S. cerevisiae 75Q-TubH polyglutamine aggregation suppression; stronger effect = higher value
[12] = target: Mitogen-activated protein kinase 7 (Homo sapiens) (UniProt Q13164); test: ERK5 transactivation activators in reporter cells, primary screen, cell-based, HTS (AID 1508626;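 active = luciferase signal above three times the same-plate solvent-only control wells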;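 also: luciferase driven by Gal4-ERK5 fusion binding five Gal4 sites before minimal TATA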); conditions: HeLa Gal4-ERK5 transactivation, 18 h, at 5 µM, stronger effect = higher value
Mitogen-activated protein kinase 7 (Homo sapiens), sequence (Q13164 whole entry, looked up, the tested form may be a part): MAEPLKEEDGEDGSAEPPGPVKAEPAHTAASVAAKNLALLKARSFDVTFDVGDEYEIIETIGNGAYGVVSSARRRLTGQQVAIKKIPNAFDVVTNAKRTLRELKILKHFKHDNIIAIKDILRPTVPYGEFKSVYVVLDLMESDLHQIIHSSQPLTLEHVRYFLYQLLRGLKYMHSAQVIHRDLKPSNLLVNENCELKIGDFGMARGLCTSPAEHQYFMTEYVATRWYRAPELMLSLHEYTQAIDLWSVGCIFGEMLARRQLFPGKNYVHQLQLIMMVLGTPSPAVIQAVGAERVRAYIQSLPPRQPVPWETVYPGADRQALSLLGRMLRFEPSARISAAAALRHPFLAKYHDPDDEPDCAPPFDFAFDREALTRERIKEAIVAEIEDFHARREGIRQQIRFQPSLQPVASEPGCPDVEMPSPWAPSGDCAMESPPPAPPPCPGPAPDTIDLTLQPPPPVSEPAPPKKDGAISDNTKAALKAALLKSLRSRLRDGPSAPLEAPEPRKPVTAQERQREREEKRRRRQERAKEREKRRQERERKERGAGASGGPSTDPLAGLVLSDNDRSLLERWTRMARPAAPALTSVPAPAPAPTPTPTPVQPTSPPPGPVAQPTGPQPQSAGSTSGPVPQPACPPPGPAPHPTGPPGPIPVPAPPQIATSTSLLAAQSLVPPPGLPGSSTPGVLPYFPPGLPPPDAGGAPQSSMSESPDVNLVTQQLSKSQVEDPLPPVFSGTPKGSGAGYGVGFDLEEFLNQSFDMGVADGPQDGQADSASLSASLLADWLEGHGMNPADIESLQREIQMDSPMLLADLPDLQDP

[13] = reducers of polyQ inclusions in PC12 cells, cell-based, NGF-treated PC12, GFPQ80 (AID 1614); conditions: PC12 NGF-treated GFP-polyQ80 inclusion reduction;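 also: lower means fewer inclusions and 0 means no inclusions at all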
[14] = target: NAD(+) hydrolase SARM1 (Homo sapiens) (UniProt Q6SZW1); test: SARM1 TIR NADase inhibitors, cell lysate, NAD-Glo luminescence (AID 1508614;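 active = compound whose remaining NAD level is above about 45 nM, limit read from the data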;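 also: higher remaining NAD means stronger inhibition of SARM1 NADase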); conditions: SAM-TIR HEK293T lysate NADase, at 1 µM, stronger effect = higher value
NAD(+) hydrolase SARM1 (Homo sapiens), sequence (Q6SZW1 whole entry, looked up): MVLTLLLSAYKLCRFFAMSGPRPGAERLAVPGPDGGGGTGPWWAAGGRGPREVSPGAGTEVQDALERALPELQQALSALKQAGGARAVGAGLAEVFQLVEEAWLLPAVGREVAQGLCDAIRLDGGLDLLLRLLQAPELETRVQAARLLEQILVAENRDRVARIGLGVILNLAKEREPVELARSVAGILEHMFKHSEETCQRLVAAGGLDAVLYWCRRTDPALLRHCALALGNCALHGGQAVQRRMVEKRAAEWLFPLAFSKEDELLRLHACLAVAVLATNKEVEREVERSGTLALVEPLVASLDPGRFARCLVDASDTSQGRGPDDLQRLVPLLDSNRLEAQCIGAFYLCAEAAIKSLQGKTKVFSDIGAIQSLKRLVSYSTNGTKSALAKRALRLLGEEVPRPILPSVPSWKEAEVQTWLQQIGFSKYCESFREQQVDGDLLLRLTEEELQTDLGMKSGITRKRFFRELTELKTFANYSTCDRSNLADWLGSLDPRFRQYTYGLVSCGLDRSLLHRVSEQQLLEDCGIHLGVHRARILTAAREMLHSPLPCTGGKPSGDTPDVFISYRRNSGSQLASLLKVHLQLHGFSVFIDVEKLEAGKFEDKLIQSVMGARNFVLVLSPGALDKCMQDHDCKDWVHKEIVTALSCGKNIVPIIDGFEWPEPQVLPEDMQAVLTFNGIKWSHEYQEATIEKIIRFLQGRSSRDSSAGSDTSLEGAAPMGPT

[15] = target: ATP-dependent translocase ABCB1 (Homo sapiens) (UniProt P08183); test: MDR1 (ABCB1) efflux transporter inhibition, cell-based (AID 377; in the data active = fluorescence slope change above about 50%); conditions: MDR1-expressing cells, fluorescent substrate accumulation slope; stronger effect = higher value; concentration not given here
ATP-dependent translocase ABCB1 (Homo sapiens), sequence (P08183 whole entry, looked up): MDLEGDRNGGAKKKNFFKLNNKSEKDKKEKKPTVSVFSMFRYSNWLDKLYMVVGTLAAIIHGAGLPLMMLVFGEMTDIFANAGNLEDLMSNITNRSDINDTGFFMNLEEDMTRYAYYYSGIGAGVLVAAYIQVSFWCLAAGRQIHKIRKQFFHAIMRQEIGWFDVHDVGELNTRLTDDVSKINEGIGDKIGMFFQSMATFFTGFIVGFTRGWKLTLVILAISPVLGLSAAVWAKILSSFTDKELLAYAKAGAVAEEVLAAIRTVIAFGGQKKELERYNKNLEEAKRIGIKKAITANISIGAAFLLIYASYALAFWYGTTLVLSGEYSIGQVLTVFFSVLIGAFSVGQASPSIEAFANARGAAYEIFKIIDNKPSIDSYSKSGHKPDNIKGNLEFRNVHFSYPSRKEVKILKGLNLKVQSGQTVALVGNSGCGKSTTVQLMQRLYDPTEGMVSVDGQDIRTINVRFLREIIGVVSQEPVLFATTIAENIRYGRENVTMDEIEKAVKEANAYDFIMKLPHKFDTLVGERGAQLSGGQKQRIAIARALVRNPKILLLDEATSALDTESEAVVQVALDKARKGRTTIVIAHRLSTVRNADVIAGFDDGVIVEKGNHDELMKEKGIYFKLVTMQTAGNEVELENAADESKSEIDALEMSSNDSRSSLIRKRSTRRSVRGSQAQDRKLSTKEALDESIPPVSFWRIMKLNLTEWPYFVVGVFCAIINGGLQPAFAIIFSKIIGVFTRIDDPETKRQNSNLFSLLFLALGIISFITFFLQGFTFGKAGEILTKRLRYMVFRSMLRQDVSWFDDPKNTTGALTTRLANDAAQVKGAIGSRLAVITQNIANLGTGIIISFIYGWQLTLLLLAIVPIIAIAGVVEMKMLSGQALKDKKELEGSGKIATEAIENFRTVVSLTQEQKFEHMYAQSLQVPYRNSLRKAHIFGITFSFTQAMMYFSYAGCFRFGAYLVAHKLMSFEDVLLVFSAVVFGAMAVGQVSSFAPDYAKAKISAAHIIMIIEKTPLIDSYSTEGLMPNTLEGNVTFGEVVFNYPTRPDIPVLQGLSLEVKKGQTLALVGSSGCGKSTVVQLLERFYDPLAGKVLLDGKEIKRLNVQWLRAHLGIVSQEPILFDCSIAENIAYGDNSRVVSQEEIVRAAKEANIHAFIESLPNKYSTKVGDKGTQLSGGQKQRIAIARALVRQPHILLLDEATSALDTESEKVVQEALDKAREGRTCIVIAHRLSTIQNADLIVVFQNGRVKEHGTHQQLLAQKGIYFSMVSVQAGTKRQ

[16] = hESC survival regulators, cell-based (AID 493140; call rule not given here;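 also: cells exposed to compounds for four days before counting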); conditions: human embryonic stem cell survival screen; stronger effect = higher value
[17] = survival rescue of mitochondrial mutant cells in low glucose, primary screen, MELAS cybrids, Rieske KO mouse fibroblasts, CellTiter-Glo (AID 1508586;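 active = mean z-score across replicates of 1.96 or higher in either the MELAS or the Rieske mutant cell line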;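 also: z relative to plate mean and SD of compound and empty wells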)
[18] = measured here: epithelial PC-3E GFP cell survival
[19] = measured here: mesenchymal TEM4-18 mCherry cell survival
[20] = measured here: relative caspase fold change +Dox/-Dox
[21] = measured here: total cells with miR-34 induction, stronger effect = lower value
[22] = measured here: total cells without miR-34 induction

CC(C)C[C@@H](CN)CC(=O)O
parasite load remaining [1]: 133% (inactive) and 53% (inactive) | viability [1]: 88.1% and 116% | red/green cell ratio (normalised) [2]: 1.06 (inactive) | normalised cell number [2, 18]: 1.2 | normalised cell number [2, 19]: 1.27 | activity remaining [3]: 121% (inactive) | fold change ([4]; stronger effect = lower value): 0.933 (inactive) | fold change [4, 20]: 3.45 | cell count [4, 21]: 12300 | cell count [4, 22]: 13200

CC(=O)O[C@@H]1C[C@@]2(C)[C@H](c3ccoc3)C[C@H]3O[C@]32[C@]2(C)C(=O)C(O)=C3C(C)(C)C(=O)C=C[C@]3(C)C12 (stereo partly drawn)
red/green cell ratio (normalised) [2]: 0.93 (inactive) | normalised cell number [2, 18]: 0.15 | normalised cell number [2, 19]: 0.14 | activity remaining [3]: 102% (inactive)

C=C[C@H]1CN2CC[C@H]1C[C@@H]2[C@@H](OC(=O)OCC)c1ccnc2ccc(OC)cc12
inhibition [5]: 11.7% | score [6]: 1.24 | rescue above control [7]: 17 | cytochrome c release ratio [8]: 1.43 | inhibition of aggregation [9]: 70.5% | glutamate uptake change [10]: 9.82% | aggregation suppression score [11]: 1.15 | parasite load remaining [1]: 53% (inactive) | viability [1]: 91.4% | red/green cell ratio (normalised) [2]: 1.15 (inactive) | normalised cell number [2, 18]: 0.67 | normalised cell number [2, 19]: 0.77 | activity remaining [3]: 98.2% (inactive) | fold change ([4]; stronger effect = lower value): 0.94 (inactive) | fold change [4, 20]: 1.23 | cell count [4, 21]: 11100 | cell count [4, 22]: 11800

CC[C@@]1(O)C[C@H](O[C@H]2C[C@H](N(C)C)[C@H](O)[C@H](C)O2)c2c(cc3c(c2O)C(=O)c2c(O)ccc(O)c2C3=O)[C@H]1C(=O)OC
red/green cell ratio (normalised) [2]: 0.85 (inactive) | normalised cell number [2, 18]: 1.07 | normalised cell number [2, 19]: 0.9 | activity remaining [3]: 96.8% (inactive) | luciferase signal [12]: 32 AU (inactive)

C[C@@H]1O[C@@H](O[C@H]2C[C@@H](O)[C@]3(CO)C4C(CC[C@]3(O)C2)[C@@]2(O)CC[C@H](C3=CC(=O)OC3)[C@@]2(C)C[C@H]4O)[C@H](O)[C@H](O)[C@H]1O (stereo partly drawn)
inhibition [5]: 78.5% | score [6]: 1.02 | rescue above control [7]: 3.58 | cytochrome c release ratio [8]: 1.01 | inhibition of aggregation [9]: 75% | glutamate uptake change [10]: -21.6% | inclusion score [13]: 2 | aggregation suppression score [11]: 1.24 | parasite load remaining [1]: 242% (inactive) and -0.205% (inactive) | viability [1]: 38.6% and 15.3% | red/green cell ratio (normalised) [2]: 0.13 (inactive) | normalised cell number [2, 18]: 0.14 | normalised cell number [2, 19]: 0.02 | activity remaining [3]: 122% (inactive) | fold change ([4]; stronger effect = lower value): 0.536 (active) | fold change [4, 20]: 2.2 | cell count [4, 21]: 195 | cell count [4, 22]: 364

COC(C)(C)CCC[C@H](C)C/C=C/C(C)=C/C(=O)OC(C)C
red/green cell ratio (normalised) [2]: 0.86 (inactive) | normalised cell number [2, 18]: 1.2 | normalised cell number [2, 19]: 1.03 | activity remaining [3]: 109% (inactive) | luciferase signal [12]: 72 AU (inactive)

CNC(C)[C@H](O)c1ccccc1 (stereo partly drawn)
parasite load remaining [1]: 77% (inactive) | viability [1]: 74.2% | red/green cell ratio (normalised) [2]: 1.42 (inactive) | normalised cell number [2, 18]: 0.95 | normalised cell number [2, 19]: 1.35 | activity remaining [3]: 87.2% (inactive) | remaining NAD [14]: 10 nM (inactive) | luciferase signal [12]: 52 AU (inactive)

CC1(C)C(=O)C=C[C@@]2(C)C1C[C@@H](O)[C@]1(C)C2CC[C@@]2(C)[C@H](c3ccoc3)OC(=O)[C@H]3O[C@]321 (stereo partly drawn)
red/green cell ratio (normalised) [2]: 1.08 (inactive) | normalised cell number [2, 18]: 0.88 | normalised cell number [2, 19]: 0.95 | activity remaining [3]: 88.4% (inactive)

CCC(C)C(=O)O[C@H]1[C@H](O)C2C(CN3CC(C)CCC3[C@@]2(C)O)C2C[C@]34O[C@]5(O)C(OC(=O)C(C)(O)CC)CC[C@@]3(C)C5C(OC(C)=O)[C@@H](OC(C)=O)C4[C@@]21O (stereo partly drawn)
inhibition [5]: -14% | score [6]: 1.53 | rescue above control [7]: -1.62 | cytochrome c release ratio [8]: 0.8 | inhibition of aggregation [9]: 60.8% | glutamate uptake change [10]: 12.6% | inclusion score [13]: 2 | aggregation suppression score [11]: 1.64 | parasite load remaining [1]: 35.5% (inactive) | viability [1]: 65.2% | red/green cell ratio (normalised) [2]: 0.9 (inactive) | normalised cell number [2, 18]: 1.11 | normalised cell number [2, 19]: 1 | activity remaining [3]: 105% (inactive)

CN(C)Cc1c[nH]c2ccccc12
fluorescence slope change [15]: 124% (active) | survival [16]: 7.33 (inactive) | parasite load remaining [1]: 169% (inactive) and 78.1% (inactive) | viability [1]: 115% and 79.2% | red/green cell ratio (normalised) [2]: 1.08 (inactive) | normalised cell number [2, 18]: 0.84 | normalised cell number [2, 19]: 0.9 | fold change ([4]; stronger effect = lower value): 0.891 (inactive) and 0.984 (inactive) | fold change [4, 20]: 2.07 and 0.28 | cell count [4, 21]: 8410 and 7970 | cell count [4, 22]: 9440 and 8100 | z-score ([17]; MELAS cybrid survival, CellTiter-Glo 48 h, stronger effect = higher value): -0.265 (inactive) | z-score ([17]; Rieske KO mouse fibroblast survival, CellTiter-Glo 72 h): 0.0463

C[C@@H]1O[C@@H](O[C@H]2CC[C@]3(C=O)C4CC[C@]5(C)[C@@H](C6=CC(=O)OC6)CC[C@]5(O)C4CC[C@]3(O)C2)[C@H](O)[C@H](O)[C@H]1O (stereo partly drawn)
parasite load remaining [1]: 3.9% (inactive) | viability [1]: 51% | red/green cell ratio (normalised) [2]: 0.21 (inactive) | normalised cell number [2, 18]: 0.1 | normalised cell number [2, 19]: 0.02 | activity remaining [3]: 95.5% (inactive)

NC1=NC(=O)N2CC12 (stereo not drawn)
red/green cell ratio (normalised) [2]: 0.74 (inactive) | normalised cell number [2, 18]: 1.2 | normalised cell number [2, 19]: 0.88 | fold change ([4]; stronger effect = lower value): 0.901 (inactive) | fold change [4, 20]: 0.97 | cell count [4, 21]: 8180 | cell count [4, 22]: 9090 | remaining NAD [14]: 10 nM (inactive)

O=c1c(O)c(-c2ccc(O)c(O)c2)oc2c(O)c(O)cc(O)c12
red/green cell ratio (normalised) [2]: 1.09 (inactive) | normalised cell number [2, 18]: 0.84 | normalised cell number [2, 19]: 0.91 | activity remaining [3]: 118% (inactive) | luciferase signal [12]: 48 AU (inactive)

CC[C@H]1C2CC3[C@@H]4N(C)c5ccccc5[C@]45C[C@@H](C2C5O)N3[C@@H]1O (stereo partly drawn)
parasite load remaining [1]: 88.5% (inactive) | viability [1]: 73.8% | red/green cell ratio (normalised) [2]: 1.03 (inactive) | normalised cell number [2, 18]: 0.98 | normalised cell number [2, 19]: 1.01 | activity remaining [3]: 112% (inactive)

C=CCc1ccc(OC)cc1
red/green cell ratio (normalised) [2]: 1.02 (inactive) | normalised cell number [2, 18]: 0.96 | normalised cell number [2, 19]: 0.99 | activity remaining [3]: 107% (inactive) | luciferase signal [12]: 52 AU (inactive)

Reference: PubChem BioAssay
